# Data from PubChem BioAssay (NCI).
# Compounds without any hit were thinned out: in the full panel of roughly 83,000, 20% have a hit.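 For each line, cells grew in 96-well plates with the test compound present at a single concentration for 48 hours.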 Values without a mark were called inactive. The source made the active and inactive calls. How the source made its calls: active means growth percent below 10; inactive means the rest.
# Tested on: PC-3 prostate
# Experiment: NCI-60 one-dose screen, 48 h (100 = growth as untreated, 0 = no growth, -100 = all killed)
# Settings: 10 µM
row,SMILES,growth
1,COc1cc2cc(C(=O)N3C[C@@H](CCl)c4c3cc(OC(=O)N3CCN(C)[C@@H]5CSSC[C@H]53)c3ccccc43)[nH]c2c(OC)c1OC,-24.8% (active)
2,CC1=C(CCC=O)C2=C(C)C3(CC3)[C@@](C)(O)C(=O)C2=C1,-40.6% (active)
3,COC(=O)C[C@](O)(CCC(C)C)C(=O)O[C@@H]1C(OC)=C[C@]23CCCN2CCc2cc4c(cc2[C@H]13)OCO4,-19% (active)
4,O=C(/C=C/c1ccc(Cl)cc1)c1nc2ccccc2n1Cc1ccc(F)cc1,19.5%
5,CC[C@]12C=CCN3CC[C@@]4(c5ccc(OC)cc5N(C)[C@H]4[C@@](O)(C(=O)OC)[C@@H]1OC(=O)CCC[P+](C1CCCCC1)(C1CCCCC1)C1CCCCC1)[C@@H]32,-12% (active)
6,CC1=C2C(=C[C@@](C)(COP(=O)(Oc3ccccc3)Oc3ccccc3)[C@@H]2O)C(=O)[C@@](C)(O)C12CC2,-31% (active)
7,CC(=O)Oc1ccccc1C(=O)NC([Se])=NC1CCCCC1,44.6%
8,CCOP(=O)(CC(F)(F)C(F)(F)F)OCC,63.8%
9,CC(C)C[C@H](NC(=O)CNC(=O)C[C@H]1O[C@@H]2OC3(C)CC[C@H]4[C@H](C)CC[C@@H]([C@H]1C)[C@@]24OO3)B(O)O,4.1% (active)
10,C[C@H]1[C@@H](Oc2ccc(-c3cn(-c4ccnc5cc(Cl)ccc45)nn3)cc2)O[C@@H]2OC3(C)CC[C@H]4[C@H](C)CC[C@@H]1[C@@]24OO3,29.2%
11,C[C@H]1[C@H](OC(=O)CCC(=O)N(CCCc2cn(-c3ccc([N+](=O)[O-])cc3)nn2)CCNc2ccnc3cc(Cl)ccc23)O[C@@H]2OC3(C)CC[C@H]4[C@H](C)CC[C@@H]1[C@@]24OO3,41.2%
12,COc1cc2cc(C(=O)N3C[C@@H](CCl)c4c3cc(OC(=O)N3CCN(C)[C@@H]5CSSC[C@@H]53)c3ccccc43)[nH]c2c(OC)c1OC,-1.7% (active)
13,COc1cc2cc(C(=O)N3C[C@@H](CCl)c4c3cc(OC(=O)N3CCN(C(=O)CCC(=O)N5CCN(C)CC5)[C@@H]5CSSC[C@@H]53)c3ccccc43)[nH]c2c(OC)c1OC,-10.5% (active)
14,COC(=O)c1ccc(-n2cc(CCCN(CCNc3ccnc4cc(Cl)ccc34)C(=O)CCC(=O)O[C@@H]3O[C@@H]4OC5(C)CC[C@H]6[C@H](C)CC[C@@H]([C@H]3C)[C@@]46OO5)nn2)cc1,39.7%
15,O=C([Se]C1C=CCCC1)c1ccc(C(=O)[Se]C2C=CCCC2)s1 (stereo not given),-16.5% (active)
16,O=C(/C=C/c1cccc(Br)c1)c1nc2ccccc2n1Cc1ccc(F)cc1,23.8%
17,CC[C@]12C=CCN3CC[C@@]4(c5ccc(OC)cc5N(C)[C@H]4[C@@](O)(C(=O)OC)[C@@H]1OC(=O)CCC[P+](c1ccc(C)cc1)(c1ccc(C)cc1)c1ccc(C)cc1)[C@@H]32,-83.3% (active)
18,O=C(NC([Se])=NC1CCCCC1)c1ccccc1,51.3%
19,O=C(/C=C/c1ccc(F)cc1)c1nc2ccccc2n1Cc1ccc(F)cc1,8.29% (active)
20,O=C(/C=C/c1ccccc1)c1nc2ccccc2n1Cc1ccc(Br)cc1,-31% (active)
21,C=CC[Se]C(=O)c1cncc(C(=O)[Se]CC=C)c1,-65.8% (active)
22,COc1ccc(OC)c(/C=C/C(=O)c2nc3ccccc3n2Cc2ccc(F)cc2)c1,0.247% (active)
23,O=C(/C=C/c1ccc(F)cc1)c1nc2ccccc2n1Cc1ccc(Br)cc1,-39.4% (active)
24,CC[C@]12C=CCN3CC[C@@]4(c5ccc(OC)cc5N(C)[C@H]4[C@@](O)(C(=O)OC)[C@@H]1OC(=O)CCCC[P+](c1ccc(C)cc1)(c1ccc(C)cc1)c1ccc(C)cc1)[C@@H]32,-73.2% (active)
25,CC(C)N=C([Se])NC(=O)c1cccs1,8.44% (active)
26,CC1=C(CCC=NNC(N)=O)C2=C(C)C3(CC3)[C@@](C)(O)C(=O)C2=C1,2.58% (active)
27,Cc1ccc2[nH]c(=S)n(-c3ccc(F)cc3)c(=O)c2c1,90%
28,C#CC[Se]C(=O)c1ccc2n[se]nc2c1,39.6%
29,CC1=C(COCCOC(=O)c2ccc(S(=O)(=O)F)cc2)C2=C(C)C3(CC3)[C@@](C)(O)C(=O)C2=C1,8.96% (active)
30,CC12CCC3(CCC(=O)NCCCNc4ccnc5cc(Cl)ccc45)[C@@](C)(OO[C@]3(C)O1)O2,28.3%
